This is one part of a sample in which hits are shown more often than they occur.
Tg IFNy HTS – inhibitors of Toxoplasma gondii growth with IFN-gamma; Toxoplasma gondii growth in IFN-gamma-treated host cells; hits give low values; activity change, negative = inhibition, % (no concentration beside the values); 69,000 tested, 3.8% active; in the data active = activity change below about -70%, passing the limit was not always enough;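 also: host cells are HeLa cells infected with Toxoplasma gondii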
Numbers without * were called inactive; ! = not active in a repeat.

Screening O=C(Nc1cccc2cccnc12)c1ccccc1C1CCNC1 (centres undefined) returned Tg IFNy HTS 21.1.
Screening CN1C(=O)CCc2cc(NS(=O)(=O)Cc3cccc(Cl)c3)ccc21 returned Tg IFNy HTS 22.7.
For Cc1nc(-c2cccc(F)c2)sc1CCNC(=O)C(=O)Nc1ccc(Cl)cc1 the results were Tg IFNy HTS 17.0.
Screening COC(=O)c1c(NCCc2c[nH]c3ccccc23)c2cc(Cl)ccc2[nH]c1=O returned Tg IFNy HTS -114.8*.
Screening COc1cc2ncnc(Nc3cccc(O)c3)c2cc1OC returned Tg IFNy HTS -25.3.
CC(C)(C)C1CCc2onc(C(=O)NCC(C)(C)N3CCCCC3)c2C1 (centres undefined) was read as Tg IFNy HTS -14.6.
`COC(=O)CC(=O)CCn1nc(C)nc1C` gave Tg IFNy HTS -25.4.
`COc1ccc(/C=C/c2nn3c(-c4ccc(OC)c(OC)c4)nnc3s2)cc1` gave Tg IFNy HTS -100.9*.
For Cc1ccc(C)c(N2CCN(C(=O)c3ccc(-n4nc(C(F)(F)F)c5c4CCCC5)cc3)CC2)c1 the results were Tg IFNy HTS 0.8.
CCOC(=O)c1cccc(NC(=O)c2ccncc2)c1 was read as Tg IFNy HTS 25.8.
`COc1ccc(OCC(=O)NCCc2csc(-c3ccc(F)cc3)n2)cc1` gave Tg IFNy HTS 51.3.
`COc1cc(N2C[C@H]3C[C@H](CC(=O)N(C)C)O[C@@H]3C2)ncn1` gave Tg IFNy HTS 4.6.
Screening CCOC(=O)c1c(NC(=O)CSc2nc(C)cc(C)n2)sc2c1CCC2 returned Tg IFNy HTS -44.3.
Screening Cc1cccc(Nc2nc(C(=O)Nc3c(C)cccc3C)nc3ccccc23)c1 returned Tg IFNy HTS -70.1*.
Screening O=C1CC(c2ccncc2)C2(CCN(c3ncccn3)CC2)N1 (centres undefined) returned Tg IFNy HTS 70.9.
O=C(Nc1cc(C(F)(F)F)cc(C(F)(F)F)c1)c1csc(-c2ccc(Cl)cc2)c1 was read as Tg IFNy HTS 48.3.
`Cc1cc(C)c(S(=O)(=O)N2CCc3nc(-c4ccccc4)sc3C2)cc1C` gave Tg IFNy HTS -89.2*.
Screening CCc1cnc(-c2cc(F)c3c(c2)CC(CN)O3)nc1 (centres undefined) returned Tg IFNy HTS 14.2.
COc1cccc(S(=O)(=O)N(C)C[C@@H]2OCc3ccccc3-c3c(n(C)c4ccccc34)C(=O)N([C@H](C)CO)C[C@@H]2C)c1 was read as Tg IFNy HTS -56.5.
Screening CNc1cc(-c2ccc(CN)cn2)c2cc[nH]c2n1 returned Tg IFNy HTS 1.5.
Cc1nc(-n2cnnc2)ccc1-c1ccc(C(N)=O)cc1 was read as Tg IFNy HTS -0.5.
`CC(C)N(C)C(=O)C1=NOC2(CCN(C(=O)c3ccccn3)C2)C1` (centres undefined) gave Tg IFNy HTS -0.2.
For COc1ccc(C(=O)N2CCc3c([nH]c4ccccc34)C2c2ccc(SC)cc2)cc1 (centres undefined) the results were Tg IFNy HTS -104.6*.
Screening CCOc1ccc(NC(=O)C(=O)NCCc2sc(-c3cccc(C)c3)nc2C)cc1 returned Tg IFNy HTS 29.4.
Screening CCn1c(=O)c(C(=O)Nc2ccccc2OC)c(O)c2ccccc21 returned Tg IFNy HTS 70.1.
`CCN1C(=O)CCc2cc(NS(=O)(=O)c3cccc(Br)c3)ccc21` gave Tg IFNy HTS 46.5.
For Cc1nc([C@H]2C[C@@H]3CCN(C(=O)Cc4ccccc4C)C[C@@H]3O2)n[nH]1 the results were Tg IFNy HTS -1.7.
For COc1ccc(-n2c(=O)c(C(=O)Nc3ccc(F)cc3Cl)c(O)c3cccnc32)cc1 the results were Tg IFNy HTS 42.8.
`CCOc1cccc(C2c3[nH]c4ccccc4c3CCN2C(=O)c2ccc(OC)c(OC)c2)c1` (centres undefined) gave Tg IFNy HTS -88.5*.
Nc1ccc(OCCN2CCCCCC2)cc1 was read as Tg IFNy HTS 9.8.
For COc1ccc(C(=O)N(c2cccc(Cl)c2)C2(C(=O)NCc3ccccc3)CCN(C(C)=O)CC2)cc1 the results were Tg IFNy HTS 109.1.
`Cc1ccccc1-c1noc(-c2c(O)c3ccccc3[nH]c2=O)n1` gave Tg IFNy HTS 64.7.
`O=C(c1ccccc1)c1ccccc1C(=O)c1ccccc1` gave Tg IFNy HTS -9.9.
For CC(C)CN1CC[C@H]2[C@@H]1CCN2S(=O)(=O)c1cccs1 the results were Tg IFNy HTS -4.4.
Screening Cc1nc(CN2C(=O)C[C@H]3[C@H]2CCN3C(=O)c2ccoc2)cs1 returned Tg IFNy HTS 131.3.
`Cc1cccc(S(=O)(=O)N2CCc3nc(-c4ccccc4)sc3C2)c1` gave Tg IFNy HTS -9.2.
For Cc1nc2nc[nH]n2c(=O)c1CC(=O)Nc1ccc2c(c1)CN(Cc1ccccc1)C2 the results were Tg IFNy HTS -5.5.
Screening CN1C(=O)c2cc(NC(=O)c3ccc(C(F)(F)F)cc3)ccc2OC[C@H]2O[C@@H](CC(=O)NCc3ccc4c(c3)OCO4)CC[C@H]21 returned Tg IFNy HTS -27.5.
`Cc1ccc(S(=O)(=O)N2CCC3(CC(C(=O)NCC(C)C)=NO3)C2)cc1` (centres undefined) gave Tg IFNy HTS 0.0.
For COCCN1C(=O)CCc2cc(NS(=O)(=O)c3ccc(Cl)s3)ccc21 the results were Tg IFNy HTS 21.3.

Compound activity from PubChem BioAssay.
